Assay [1] in a line: NCI Yeast Anticancer Drug Screen. Data for the rad50 strain (AID 155).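 Also: 0% = growth of vehicle-only cultures of the same strain.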 The note with it: S. cerevisiae rad50 strain growth inhibition, stronger effect = higher value. The method in brief: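 Compounds were tested on a yeast strain with an engineered DNA damage repair alteration; the reported value is growth inhibition normalised to vehicle treatment.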
Assay [2] can be described thus: NCI Yeast Anticancer Drug Screen. Data for the mec2-1 strain (AID 157). The note with it: S. cerevisiae mec2-1 strain, stronger effect = higher value. Summed up: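 Each compound was tested on mec2-1 yeast, a strain altered in DNA damage repair or cell cycle control. Growth inhibition is reported relative to vehicle.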
Assay [3] can be described thus: NCI Yeast Anticancer Drug Screen. Data for the sgs1 mgt1 strain (AID 161).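 Also: 0% = growth of cultures given vehicle only.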 As to conditions: S. cerevisiae sgs1 mgt1 strain, stronger effect = higher value. Summed up:
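Mutant yeast exposed to compound; growth scored against vehicle-only wells.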

Assay [4] can be described thus: NCI Yeast Anticancer Drug Screen. Data for the cln2 rad14 strain (AID 165).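 Also: 0% = growth equal to vehicle treated cultures.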 The note with it: S. cerevisiae cln2 rad14 strain, stronger effect = higher value. Summed up:
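Test compounds were added to cln2 rad14 yeast cultures; inhibition of growth was then determined by comparison with vehicle treatment.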

A short description of assay [5]: NCI Yeast Anticancer Drug Screen. Data for the bub3 strain (AID 167). The note with it: S. cerevisiae bub3 mutant strain, stronger effect = higher value. The method in brief: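 Growth of a checkpoint-deficient yeast mutant is measured after compound exposure. Values represent inhibition relative to vehicle.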
Assay [6] is described as follows: NCI Yeast Anticancer Drug Screen. Data for the mlh1 rad18 strain (AID 175). As to conditions: S. cerevisiae mlh1 rad18 strain growth inhibition, stronger effect = higher value. Summed up: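 Inhibition values reflect reduced growth of mutant yeast versus vehicle-treated controls following compound exposure; the mutations affect DNA damage repair.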
Where [7] appears, read: at 5.0 µM (retest, dose inferred, filed as 0.5).
Where [8] appears, read: at 50.0 µM (retest, dose inferred, filed as 5.0).

This is part of a sample that, as a whole, favours compounds with a hit. Of some 79,000 tested, about 15% had one in any assay. A number with no mark means an inactive call. The source made the active and inactive calls. Rule as the data show it: active = growth inhibition above about 70%; inactive = the rest.

In the case of `Nc1n[n+](-c2ccccc2)no1`, the growth inhibition is 34% in assay [1] (setting [7]); 81% (active) in assay [1] (setting [8]); 61% in assay [1] (at 50.0 µM); 16% in assay [2] (setting [7]); 46% in assay [2] (setting [8]); 33.4% in assay [2] (at 50.0 µM). Besides, the growth inhibition in assay [3] (setting [7]) is 24%; in assay [3] (setting [8]), 60%; in assay [3] (at 50.0 µM), 56.6%; in assay [4] (setting [7]) it was 45%; in assay [4] (setting [8]), 59%; in assay [4] (at 50.0 µM), 23%. Also, the growth inhibition was 43% in assay [5] (setting [7]); 59% in assay [5] (setting [8]); 45.2% in assay [5] (at 50.0 µM); 31% in assay [6] (setting [7]); 68% in assay [6] (setting [8]); 70.6% (active) in assay [6] (at 50.0 µM).

Take `OCCCNc1nc2ccc(Cl)cc2c2ccccc12`: the growth inhibition in assay [1] (setting [7]) is 7%; in assay [1] (setting [8]), 5%; in assay [1] (at 50.0 µM), 23.6%; in assay [2] (setting [7]), 2%; in assay [2] (setting [8]), 2%; in assay [2] (at 50.0 µM), 12.4%. Besides, the growth inhibition in assay [3] (setting [7]) is 6%; in assay [3] (setting [8]) it was 3%; in assay [3] (at 50.0 µM), 25.7%; in assay [4] (setting [7]) it was 5%; in assay [4] (setting [8]), 1%; in assay [4] (at 50.0 µM), 2.7%. Further, the growth inhibition is -3% in assay [5] (setting [7]); -4% in assay [5] (setting [8]); 23.8% in assay [5] (at 50.0 µM); -1% in assay [6] (setting [7]); 5% in assay [6] (setting [8]); 70.5% (active) in assay [6] (at 50.0 µM).

`O=[N+]([O-])c1cccc(S(=O)(=O)N/N=C/c2cc(I)cc([N+](=O)[O-])c2O)c1`: the growth inhibition is 5% in assay [1] (setting [7]); 6% in assay [1] (setting [8]); 25.1% in assay [1] (at 50.0 µM); 5% in assay [2] (setting [7]); 2% in assay [2] (setting [8]); 13.1% in assay [2] (at 50.0 µM). Further, the growth inhibition in assay [3] (setting [7]) was 10%; in assay [3] (setting [8]), 11%; in assay [3] (at 50.0 µM), 34.5%; in assay [4] (setting [7]) it was -1%; in assay [4] (setting [8]) it was 2%; in assay [4] (at 50.0 µM), 7.85%. Also, the growth inhibition in assay [5] (setting [7]) is 2%; in assay [5] (setting [8]), -1%; in assay [5] (at 50.0 µM) it was 4.7%; in assay [6] (setting [7]) it was 6%; in assay [6] (setting [8]) it was 8%; in assay [6] (at 50.0 µM) it was 45.9%.

`CCCC(O)C[N+](=O)[O-]` (stereo not drawn): the growth inhibition was 6% in assay [1] (setting [7]); 71% (active) in assay [1] (setting [8]); 48.2% in assay [1] (at 50.0 µM); -1% in assay [2] (setting [7]); 6% in assay [2] (setting [8]); 13.2% in assay [2] (at 50.0 µM). Further, the growth inhibition in assay [3] (setting [7]) is -2%; in assay [3] (setting [8]), 9%; in assay [3] (at 50.0 µM), 15.2%; in assay [4] (setting [7]), -1%; in assay [4] (setting [8]), 1%; in assay [4] (at 50.0 µM), 4.5%. In addition, the growth inhibition is -1% in assay [5] (setting [7]); 4% in assay [5] (setting [8]); 13.5% in assay [5] (at 50.0 µM); 0% in assay [6] (setting [7]); 14% in assay [6] (setting [8]); 11.8% in assay [6] (at 50.0 µM).

With `CC(=O)Nc1ccc(-c2cnc3ccccc3c2)cc1`, the growth inhibition is 5% in assay [1] (setting [7]); 29% in assay [1] (setting [8]); 14.2% in assay [1] (at 50.0 µM); -13% in assay [2] (setting [7]); 15% in assay [2] (setting [8]); 6.2% in assay [2] (at 50.0 µM). Besides, the growth inhibition in assay [3] (setting [7]) was 8%; in assay [3] (setting [8]), 18%; in assay [3] (at 50.0 µM), 4.25%; in assay [4] (setting [7]), -5%; in assay [4] (setting [8]), -6%; in assay [4] (at 50.0 µM), 36.5%. Also, the growth inhibition in assay [5] (setting [7]) was -5%; in assay [5] (setting [8]), -1%; in assay [5] (at 50.0 µM), 11.2%; in assay [6] (setting [7]), 17%; in assay [6] (setting [8]), 29%; in assay [6] (at 50.0 µM), 9.15%.

Regarding `COc1cc(/C=C2/SC(=S)NC2=O)cc(OC)c1O`, the growth inhibition is -18% in assay [1] (setting [7]); 29% in assay [1] (setting [8]); 46.4% in assay [1] (at 50.0 µM); 3% in assay [2] (setting [7]); 49% in assay [2] (setting [8]); 30.9% in assay [2] (at 50.0 µM). Besides, the growth inhibition in assay [3] (setting [7]) is 1%; in assay [3] (setting [8]), 42%; in assay [3] (at 50.0 µM), 71.4% (active); in assay [4] (setting [7]), -25%; in assay [4] (setting [8]), 20%; in assay [4] (at 50.0 µM) it was -1.6%. Besides, the growth inhibition in assay [5] (setting [7]) is -24%; in assay [5] (setting [8]), 22%; in assay [5] (at 50.0 µM), 42.6%; in assay [6] (setting [7]), -1%; in assay [6] (setting [8]), 19%; in assay [6] (at 50.0 µM), 41.2%.

The record behind these values is PubChem BioAssay (NCI).
